Each structure is given as a SMILES string. Activity calls are given as the source filed them. Rule for the calls: active = hit-call score of the fitted dose curve at least 0.9, where 1 is the maximum; inactive = score below 0.9.

Assay [1] concerns the target CCAAT/enhancer-binding protein beta (Homo sapiens) (UniProt P17676). Put plainly: ATG_C_EBP_CIS: Attagene CIS-FACTORIAL HepG2 Assay for human CCAAT/Enhancer Binding Protein (C/EBP) beta (AID 2282927). To be noted: HepG2 Attagene cis-factorial transcription factor reporter; actives raise or lower the signal. The essentials:
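Transiently transfected HepG2 (MRTU library, endogenous TF-driven promoters); 24 h dosing; total RNA → oligo(dT) RT → PCR → 6-FAM primer extension → HpaI digest → CE; fit bidirectionally vs DMSO.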

Assay [2] can be described thus: ATG_CMV_CIS: Attagene CIS-FACTORIAL HepG2 Assay for human CMV (Internal Marker) (AID 2282928).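 Note: endpoint acts as a background internal control marker rather than a target.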 The settings on record: HepG2 CMV promoter reporter, transcription factor profiling; actives raise or lower the signal. The essentials:
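After transient transfection of HepG2 with reporter transcription units driven by cis-regulatory promoters, cells receive test chemical for 24 h. Labeled reporter amplicons, digested with HpaI, are sized and quantified by capillary electrophoresis against DMSO.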

Assay [3] addresses Aryl hydrocarbon receptor (Homo sapiens) (UniProt P35869). As to the kind of experiment: ATG_Ahr_CIS: Attagene CIS-FACTORIAL HepG2 Assay for human Aryl Hydrocarbon Receptor (Ahr) (AID 2282930). The settings on record: HepG2 AhR cis-factorial reporter transcription; actives raise or lower the signal. The method, boiled down: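 Read-out: reporter mRNA quantified by RT-PCR with fluorescent primer extension and capillary electrophoresis. Human HepG2 liver cells carried transfected cis-promoter reporter units and were exposed to chemical for 24 h; gain or loss fitted relative to DMSO.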

A short description of assay [4]: ATG_AP_1_CIS: Attagene CIS-FACTORIAL HepG2 Assay for human Activator Protein 1 (AP-1) (AID 2282931). To be noted: HepG2 Attagene cis-factorial AP-1 reporter mRNA; actives raise or lower the signal. The method, boiled down: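 Endogenous transcription-factor activity in human HepG2 liver cells is read through a cis-promoter reporter transcript, sampled 24 h after dosing. Detection uses RT-PCR with capillary electrophoresis; values come from bidirectional fitting relative to DMSO.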

Assay [5] in a line: ATG_AP_2_CIS: Attagene CIS-FACTORIAL HepG2 Assay for human Activator Protein 2 (AP-2) (AID 2282932). The settings on record: HepG2 AP-2 cis-reporter, Attagene transcription factor profiling; actives raise or lower the signal. The essentials: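 HepG2 cells transiently transfected with cis-element reporter units and exposed for 24 h. Reporter mRNA measured by RT-PCR, FAM labelling, HpaI digestion and capillary electrophoresis. Changes in either direction fitted relative to DMSO.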

Assay [6] can be described thus: ATG_BRE_CIS: Attagene CIS-FACTORIAL HepG2 Assay for human Bone Morphogenetic Protein (BMP) Response Element (BRE) (AID 2282933). The settings on record: HepG2 BMP response element reporter, Attagene transcription factor profiling; actives raise or lower the signal. The essentials:
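HepG2 cells transiently transfected with CIS reporter units (endogenous TF activity, BMP response element), dosed 24 h. Reporter mRNA quantified by RT-PCR, fluorescent labelling and capillary electrophoresis; bidirectional fit vs DMSO baseline.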

The target of assay [7] is Transcription factor E2F1 (Homo sapiens) (UniProt Q01094). Put plainly: ATG_E2F_CIS: Attagene CIS-FACTORIAL HepG2 Assay for human E2F Transcription Factor 1 (AID 2282935). The settings on record: HepG2 Attagene cis-reporter, E2F reporter RNA transcripts; actives raise or lower the signal. The essentials: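 Endogenous E2F1 activity read through cis-promoter reporter units transfected into HepG2. After 24 h compound treatment, reporter mRNA measured by RT-PCR, HpaI digestion and capillary electrophoresis. Bidirectional fit versus DMSO.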

Assay [8] can be described thus: ATG_E_Box_CIS: Attagene CIS-FACTORIAL HepG2 Assay for human Enhancer Box (E-box) (AID 2282936). The settings on record: HepG2 E-box cis-reporter transcription, actives raise or lower the signal. The method, boiled down:
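HepG2 cells transiently transfected with multiplexed cis-element reporter units, dosed 24 h; reporter mRNA quantified by RT-PCR, 6-FAM labelling, HpaI digestion and capillary electrophoresis. E-box (USF1) signal fitted bidirectionally vs DMSO.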

Assay [9] in a line: ATG_M_61_CIS: Attagene CIS-FACTORIAL HepG2 Assay for M61 Transcription Factor (Internal Marker) (AID 2282937). The settings on record: HepG2 Attagene CIS-FACTORIAL M61 internal marker reporter; actives raise or lower the signal. The essentials: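 Cells were transfected with reporter units under cis-regulatory promoters, treated with chemicals for 24 h, then lysed for RNA. Reporter transcripts were quantified by RT-PCR and capillary electrophoresis, and activity was fitted bidirectionally against DMSO.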

Assay [10] in a line: ATG_EGR_CIS: Attagene CIS-FACTORIAL HepG2 Assay for human Early Growth Response 1 (EGR1) (AID 2282938). To be noted: HepG2 Attagene CIS-FACTORIAL EGR reporter mRNA; actives raise or lower the signal. The essentials: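 Endogenous TF activity in HepG2 liver cells was gauged through cis-promoter reporter constructs transiently transfected. After 24 h dosing, reporter mRNA was quantified by RT-PCR and capillary electrophoresis, and curves fitted in both directions versus DMSO.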

Assay [11] is described as follows: ATG_Ets_CIS: Attagene CIS-FACTORIAL HepG2 Assay for human Erythroblast Transformation Specific (ETS) (AID 2282941). To be noted: HepG2 ETS cis-reporter transcription, actives raise or lower the signal. The essentials:
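Human HepG2 hepatoma cells were transiently transfected with promoter-driven reporter constructs and treated for 24 hours. Reporter transcripts were quantified by RT-PCR with fluorescent primer extension; bidirectional curve fitting used DMSO as reference.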

The target of assay [12] is Hepatocyte nuclear factor 3-beta (Homo sapiens) (UniProt Q9Y261). Put plainly: ATG_FoxA2_CIS: Attagene CIS-FACTORIAL HepG2 Assay for human Forkhead box A2 (FOXA2) (AID 2282942). To be noted: HepG2 cis-reporter transcription factor activity, 24 h; actives raise or lower the signal. The essentials:
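Endogenous transcription factor activity was read in HepG2 cells carrying transiently transfected cis-promoter reporter units. After 24 h dosing, reporter mRNA was quantified by RT-PCR and capillary electrophoresis, and values fitted bidirectionally versus DMSO.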

Assay [13] in a line: ATG_GATA_CIS: Attagene CIS-FACTORIAL HepG2 Assay for human GATA Binding Protein (AID 2282944). To be noted: HepG2 GATA cis-element reporter, Attagene multiplex mRNA; actives raise or lower the signal. The essentials:
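HepG2 cells transiently transfected with multiplexed cis-element reporter units measure endogenous GATA activity; after 24 h compound exposure, reporter mRNA quantified by RT-PCR and capillary electrophoresis. Changes fitted in both directions vs DMSO.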

Assay [14] in a line: ATG_GLI_CIS: Attagene CIS-FACTORIAL HepG2 Assay for human Zinc Finger Protein GLI1 (AID 2282945). To be noted: HepG2, Attagene cis-factorial reporter mRNA, GLI element; actives raise or lower the signal. The method, boiled down: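 Transiently transfected HepG2 cells report endogenous transcription factor activity via cis-element-driven reporter units. After 24 h compound exposure, reporter mRNA was measured by RT-PCR with capillary electrophoresis; bidirectional fitting against DMSO baseline.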

The target in assay [15] is Bile acid receptor (Homo sapiens) (UniProt Q96RI1). Put plainly: ATG_IR1_CIS: Attagene CIS-FACTORIAL HepG2 Assay for human Nuclear Receptor Subfamily 1 Group H Member 4 (NR1H4), IR1 submotif (AID 2282946). The settings on record: IR1 reporter transcription, actives raise or lower the signal. The essentials:
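HepG2 cells transiently transfected with multiple cis-promoter-driven reporter units to measure endogenous transcription factor activity; 24 h exposure. Reporter mRNA read by RT-PCR, FAM labelling, HpaI digestion and capillary electrophoresis. Bidirectional fit versus DMSO.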

The nature of assay [16]: ATG_DR4_LXR_CIS: Attagene CIS-FACTORIAL HepG2 Assay for human Liver X Receptor (LXR), DR4 submotif (AID 2282929). To be noted: HepG2 Attagene DR4 cis-reporter, mRNA transcription; actives raise or lower the signal. The essentials: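 Cells were transfected with multiple reporter transcription units, exposed to chemicals for 24 hours, then lysed for RNA. Reporter mRNA induction was measured by RT-PCR with capillary electrophoresis detection and fitted in both directions relative to DMSO.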

Assay [17] has as its target Retinoic acid receptor alpha (Homo sapiens) (UniProt P10276). Put plainly: ATG_DR5_RAR_CIS: Attagene CIS-FACTORIAL HepG2 Assay for human Retinoic Acid Receptor Alpha (RARE), DR5 submotif (AID 2282934). To be noted: HepG2 Attagene cis-factorial RARE DR5 reporter, mRNA; actives raise or lower the signal. The method, boiled down:
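Read-out: DR5-driven reporter transcript measured by RT-PCR, 6-FAM primer extension, HpaI digest and capillary electrophoresis. Human HepG2 liver cells carry transiently transfected cis-element reporter constructs; dosing lasts 24 h. Gain or loss of signal fitted against DMSO baseline.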

Assay [18] is described as follows: ATG_M_19_CIS: Attagene CIS-FACTORIAL HepG2 Assay for M19 Transcription Factor (Internal Marker) (AID 2282939). To be noted: HepG2 Attagene CIS-FACTORIAL M19 internal marker reporter; actives raise or lower the signal. The essentials: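 HepG2 cells transiently transfected with cis-regulated multiplexed reporter units, dosed 24 h. Reporter mRNA quantified by RT-PCR and capillary electrophoresis; internal background marker fitted bidirectionally versus DMSO.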

Assay [19] can be described thus: ATG_FoxO_CIS: Attagene CIS-FACTORIAL HepG2 Assay for human Forkhead box O (FoxO) (AID 2282943). The settings on record: HepG2 Attagene cis-reporter, FoxO element, mRNA; actives raise or lower the signal. The essentials: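 Read-out: fluorescence of 6-FAM-labelled reporter cDNA fragments resolved by capillary electrophoresis. Transiently transfected HepG2 cells were dosed for 24 h; activity fitted in both directions relative to DMSO controls.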

Chain of Transcription factor E2F1 (Homo sapiens) (Q01094 whole entry, looked up): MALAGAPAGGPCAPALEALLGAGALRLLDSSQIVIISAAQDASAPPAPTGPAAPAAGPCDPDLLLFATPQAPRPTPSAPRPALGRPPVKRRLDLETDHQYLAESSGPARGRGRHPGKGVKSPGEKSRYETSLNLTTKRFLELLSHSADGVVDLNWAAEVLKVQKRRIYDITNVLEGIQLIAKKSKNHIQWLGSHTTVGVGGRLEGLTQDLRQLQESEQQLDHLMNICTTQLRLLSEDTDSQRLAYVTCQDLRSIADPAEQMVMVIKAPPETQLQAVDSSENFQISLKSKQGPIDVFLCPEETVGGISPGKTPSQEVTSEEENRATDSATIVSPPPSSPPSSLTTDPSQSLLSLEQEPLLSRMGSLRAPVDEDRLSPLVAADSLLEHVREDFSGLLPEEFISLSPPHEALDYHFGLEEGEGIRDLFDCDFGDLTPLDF
Chain of Bile acid receptor (Homo sapiens) (Q96RI1 whole entry, looked up): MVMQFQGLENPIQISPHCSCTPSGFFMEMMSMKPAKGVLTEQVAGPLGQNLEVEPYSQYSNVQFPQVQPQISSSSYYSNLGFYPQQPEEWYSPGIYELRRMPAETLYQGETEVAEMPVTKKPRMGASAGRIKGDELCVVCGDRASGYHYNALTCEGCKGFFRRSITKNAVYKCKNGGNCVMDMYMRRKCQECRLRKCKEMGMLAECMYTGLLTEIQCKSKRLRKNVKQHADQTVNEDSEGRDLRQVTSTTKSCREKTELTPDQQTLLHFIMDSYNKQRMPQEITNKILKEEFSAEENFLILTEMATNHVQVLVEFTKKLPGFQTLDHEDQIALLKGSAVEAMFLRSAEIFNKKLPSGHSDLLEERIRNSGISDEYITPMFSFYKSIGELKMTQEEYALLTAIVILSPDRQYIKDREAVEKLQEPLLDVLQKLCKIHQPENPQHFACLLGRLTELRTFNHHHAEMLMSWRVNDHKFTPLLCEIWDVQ
Chain of CCAAT/enhancer-binding protein beta (Homo sapiens) (P17676 whole entry, looked up): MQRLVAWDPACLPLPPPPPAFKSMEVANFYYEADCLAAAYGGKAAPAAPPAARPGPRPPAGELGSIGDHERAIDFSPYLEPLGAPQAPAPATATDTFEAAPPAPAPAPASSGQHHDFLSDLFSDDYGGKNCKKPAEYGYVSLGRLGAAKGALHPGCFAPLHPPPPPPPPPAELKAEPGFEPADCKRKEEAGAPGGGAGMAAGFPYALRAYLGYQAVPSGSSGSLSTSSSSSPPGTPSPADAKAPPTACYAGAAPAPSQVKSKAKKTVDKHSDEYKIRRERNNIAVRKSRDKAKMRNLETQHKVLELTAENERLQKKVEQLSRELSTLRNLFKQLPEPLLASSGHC
Chain of Aryl hydrocarbon receptor (Homo sapiens) (P35869 whole entry, looked up): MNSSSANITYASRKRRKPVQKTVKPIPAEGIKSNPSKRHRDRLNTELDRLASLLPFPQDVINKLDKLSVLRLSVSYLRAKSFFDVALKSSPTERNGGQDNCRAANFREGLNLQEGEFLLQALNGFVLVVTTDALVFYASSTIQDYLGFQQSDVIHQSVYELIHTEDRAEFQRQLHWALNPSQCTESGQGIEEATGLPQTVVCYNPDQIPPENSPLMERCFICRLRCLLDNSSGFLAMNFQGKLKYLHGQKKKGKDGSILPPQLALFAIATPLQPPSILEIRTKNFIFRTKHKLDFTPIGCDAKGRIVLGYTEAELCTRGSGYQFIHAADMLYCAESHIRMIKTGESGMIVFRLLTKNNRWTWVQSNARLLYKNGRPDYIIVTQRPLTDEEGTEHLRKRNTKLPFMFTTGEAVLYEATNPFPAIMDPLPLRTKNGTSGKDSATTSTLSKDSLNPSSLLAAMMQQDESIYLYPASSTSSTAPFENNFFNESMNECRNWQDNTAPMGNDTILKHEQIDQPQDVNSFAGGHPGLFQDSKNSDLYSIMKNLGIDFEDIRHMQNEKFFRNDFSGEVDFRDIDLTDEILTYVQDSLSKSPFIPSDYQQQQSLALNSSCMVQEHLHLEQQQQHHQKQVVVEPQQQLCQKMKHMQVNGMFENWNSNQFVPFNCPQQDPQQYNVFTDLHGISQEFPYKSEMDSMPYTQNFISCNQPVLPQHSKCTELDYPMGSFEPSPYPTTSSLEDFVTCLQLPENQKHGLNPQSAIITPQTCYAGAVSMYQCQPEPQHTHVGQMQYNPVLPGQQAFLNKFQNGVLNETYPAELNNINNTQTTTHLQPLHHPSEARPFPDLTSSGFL
Chain of Retinoic acid receptor alpha (Homo sapiens) (P10276 whole entry, looked up): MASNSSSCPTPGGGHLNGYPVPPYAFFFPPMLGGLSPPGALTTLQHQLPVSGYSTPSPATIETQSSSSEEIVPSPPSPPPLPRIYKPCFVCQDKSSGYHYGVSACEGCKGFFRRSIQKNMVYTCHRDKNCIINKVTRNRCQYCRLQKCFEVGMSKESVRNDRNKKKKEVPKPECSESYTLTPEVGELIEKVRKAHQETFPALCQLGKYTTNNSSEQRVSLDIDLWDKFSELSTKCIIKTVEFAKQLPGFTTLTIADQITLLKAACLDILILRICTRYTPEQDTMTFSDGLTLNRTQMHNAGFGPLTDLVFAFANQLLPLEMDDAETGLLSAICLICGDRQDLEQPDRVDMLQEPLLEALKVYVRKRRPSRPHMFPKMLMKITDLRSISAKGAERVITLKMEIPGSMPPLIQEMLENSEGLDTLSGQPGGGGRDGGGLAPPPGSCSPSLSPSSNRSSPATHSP
Chain of Hepatocyte nuclear factor 3-beta (Homo sapiens) (Q9Y261 whole entry, looked up): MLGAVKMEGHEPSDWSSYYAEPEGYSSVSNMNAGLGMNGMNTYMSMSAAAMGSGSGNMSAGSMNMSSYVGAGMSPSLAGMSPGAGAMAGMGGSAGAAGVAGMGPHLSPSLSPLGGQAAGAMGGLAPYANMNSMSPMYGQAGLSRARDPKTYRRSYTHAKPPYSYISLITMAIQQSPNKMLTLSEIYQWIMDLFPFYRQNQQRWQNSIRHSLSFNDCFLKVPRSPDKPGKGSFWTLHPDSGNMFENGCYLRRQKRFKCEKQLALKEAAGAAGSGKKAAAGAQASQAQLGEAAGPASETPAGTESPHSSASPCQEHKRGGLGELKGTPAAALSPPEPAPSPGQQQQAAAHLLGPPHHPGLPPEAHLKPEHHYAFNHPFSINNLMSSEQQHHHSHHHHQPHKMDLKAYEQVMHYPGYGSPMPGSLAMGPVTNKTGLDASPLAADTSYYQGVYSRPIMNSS

In the case of `Cc1ncc[nH]1`, the outcome in assay [1], in assay [2], in assay [3], in assay [4], in assay [5] and in assay [6] was inactive. Further, the compound was classed as inactive in [7], in assay [8], in [9], in [10], in assay [11] and in assay [12]. In addition, the outcome in assay [13], in [14] and in [15] was inactive.
As usually defined, the AC50 is the concentration giving half of the maximal activity seen. As to `O=c1c(O)c(-c2ccc(O)cc2)oc2cc(O)cc(O)c12`, the result in assay [1], in [16], in assay [3], in assay [4], in [5] and in assay [6] was inactive. Besides, the call in assay [17], in [7], in assay [8], in assay [9], in [10] and in assay [18] was inactive. Further, the call in assay [11], in assay [12], in assay [19], in [13] and in assay [15] was inactive. For the same compound, the half-maximal activity concentration (AC50) in [2] is 9.22 µM (active).
Turning to `Oc1ccc2cc(SSc3ccc4cc(O)ccc4c3)ccc2c1`, the AC50 was 26 µM (active) in assay [2], 100 µM (active) in assay [4], 57 µM (active) in assay [6] and 27.7 µM (active) in assay [10]. The compound was called inactive in assay [16], in assay [3], in assay [5], in assay [17], in [7] and in assay [8]. In addition, the result in assay [9], in assay [18], in [19], in assay [13], in assay [14] and in assay [15] was inactive.
For `CCCCC1(COC(=O)CCC(=O)O)C(=O)N(c2ccccc2)N(c2ccccc2)C1=O`, the result in assay [1], in assay [2], in [3], in assay [4], in [5] and in assay [6] was inactive. The call in assay [17], in assay [7], in assay [8], in [10], in assay [18] and in assay [11] was inactive. The call in [12], in assay [19], in assay [13] and in assay [14] was inactive.
On to `COc1ccccc1N=Nc1c(S(=O)(=O)O)cc2cc(S(=O)(=O)O)cc(NC(C)=O)c2c1O`, for which the compound was classed as inactive in assay [2], in [16], in [4], in [5], in assay [6] and in [17]. Also, the compound was called inactive in assay [7], in [8], in assay [9], in assay [10], in [18] and in [11]. Also, the call in [12], in [13] and in [14] was inactive. For the same compound, the half-maximal activity concentration (AC50) in [3] was 16.4 µM (active).

The values above are taken from PubChem BioAssay (EPA / NIEHS).
